An excerpt weighted towards active compounds, which were near 2.1% of everything screened.
Gli-Sufu block: Gli-Sufu pathway antagonists, primary screen, luciferase luminescence, Sufu-KO-LIGHT cells, uHTS | inhibition, % at 5 µM | Sufu-KO-LIGHT fibroblasts, Gli luciferase reporter luminescence | AID 588413, 2011 | 340,000 compounds, 0.74% hits;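 active means inhibition above about 55%, limit read from the data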;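 further: 0% = DMSO-treated cells and 100% = wells with medium but no cells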
GalR3 antag: GalR3 antagonists in HEK293 cells, primary screen, cell-based, fluorescence readout. inhibition, % at 3 µM. Galanin receptor type 3 (Homo sapiens), O60755. HEK293 GalR3-CNG cAMP membrane potential fluorescence; galR3 body fused to GalR1 C-terminus. 360,000 compounds, 0.44% hits. AID 651719, 2012;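 active means inhibition above the screen-wide average plus 3 SD, cut at about 13% in these data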;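 further: forskolin and galanin both at EC90 stimulate the cells; cAMP rise reported by CNG channel membrane potential dye signal; 0% = forskolin plus galanin with DMSO and 100% = forskolin alone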
Target sequence (O60755 1-299 limits assumed): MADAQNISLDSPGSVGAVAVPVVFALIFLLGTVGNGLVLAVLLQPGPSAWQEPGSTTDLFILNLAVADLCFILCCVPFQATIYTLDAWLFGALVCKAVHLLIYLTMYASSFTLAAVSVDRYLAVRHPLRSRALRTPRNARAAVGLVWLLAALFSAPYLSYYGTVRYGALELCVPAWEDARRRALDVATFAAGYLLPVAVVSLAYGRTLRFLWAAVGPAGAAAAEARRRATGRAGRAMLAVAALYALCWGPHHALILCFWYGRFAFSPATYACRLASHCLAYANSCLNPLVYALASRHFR
aDG glyco act: activators of alpha-DG glycosylation, primary screen, uHTS, Pro5-aDG cells, AlphaScreen. alpha-DG glycosylation AlphaScreen (IIH6); 0% Pro5, 100% B10-LARGE cell signal. activation, % at 10 µM. 360,000 compounds, 0.22% hits. AID 624168, 2012;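 active means activation of at least 8% versus controls, or a plate z-score of at least 8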;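 further: Pro5 are CHO cells carrying HIG-tagged alpha-DG that lacks glycosylation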
Env fusion inh: inhibitors of HIV-1 Env-driven cell-cell fusion, primary screen, HeLa-JRFL effector, CEM21 target cells, luciferase; 360,000 compounds, 1.1% hits; inhibition, % at 12.3 µM;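 active means mean replicate inhibition score of at least 50 and every replicate individually at or above 50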;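 further: 0% = plate neutral controls and 100% = maraviroc near 300 nM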
COUP-TFII inh: NR2F2 transcriptional activity inhibitors, primary screen, cell-based, luciferase reporter, HEK293T, luminescence. inhibition, % at 8.6 µM. 370,000 compounds, 0.7% hits. HEK293T NGFI-A luciferase reporter. AID 686940, 2013;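 active means inhibition above a per-plate cutoff, mean inhibition of test wells between control levels plus 3 SD, cut at about 38% in these data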;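 further: cells cotransfected with COUP-TFII expression vector driving the NGFI-A reporter; 0% = median of COUP-TF2 test wells and 100% = reporter-only cells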
GalR3 antag conf: GalR3 antagonist hit confirmation, cell-based, fluorescence, triplicate; shares compounds with GalR3 antag; HEK293 GalR3 CNG cAMP biosensor, membrane potential fluorescence; galR3 fused to GalR1 carboxy tail; challenged with forskolin and galanin at EC90; inhibition, % at 3 µM; 1,600 compounds, 59% hits; AID 652245, 2013;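 active means inhibition above the primary screen's cutoff, the mean inhibition of all screened compounds plus 3 SD, cut at about 13% in these data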;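 further: 0% = forskolin plus galanin and 100% = forskolin alone with DMSO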
CNG parental: nonspecific cAMP agonists in parental HEK-CNG cells, counter-screen for GalR3 antagonist project, cell-based, fluorescence, high throughput | HEK293-CNG parental cells, cAMP membrane potential fluorescence; normalised: DMSO wells 0%, forskolin wells 100% | activation, % at 3 µM | shares compounds with GalR3 antag | AID 652268, 2013 | 1,600 compounds, 10% hits; in the data active means activation above about 1.3%
An asterisk follows results filed as active; ? = inconclusive; / = not tested or not shown; [ ] = another dose, or the depositor's remark.

SMILES	Gli-Sufu block	GalR3 antag	aDG glyco act	Env fusion inh	COUP-TFII inh	GalR3 antag conf	CNG parental
COCCn1nnnc1C(C(C)C)N(Cc1ccccc1)Cc1cc2cc(OC)ccc2[nH]c1=O (configuration not stated)	2	65*	0	/	2	60*	1
CCC(CC)C(=O)Nc1ccc([N+](=O)[O-])cn1	2	16*	0	8	5	24*	1
Cc1noc(C)c1NC(=O)Nc1ccc2c(c1)C(=O)N([C@@H](C)CO)C[C@H](C)[C@H](CN(C)Cc1ccncc1)OCCCC[C@H](C)O2	/	/	/	-8[16.7 µM]	/	/	/
O=C(N[C@H]1CC[C@@H](CCn2cc(Cc3ccccc3)nn2)O[C@H]1CO)c1ccccn1	/	/	/	-4[16.7 µM]	/	/	/
C[C@H]1CN([C@@H](C)CO)C(=O)Cc2cc(NC(=O)Nc3ccc(C(F)(F)F)cc3)ccc2O[C@H]1CN(C)Cc1ccc(C(F)(F)F)cc1	/	/	/	-2[16.7 µM]	/	/	/
Cc1ccc(-c2nn3c(C)nnc3c3ccccc23)cc1S(=O)(=O)NC(C)c1ccccc1 (configuration not stated)	-11	15*	-1	/	-29	23*	1
Cc1cc(C(=O)Nc2cccc(/C=C/C(=O)O)c2)c(C)o1	-5	46*	0	-36	8	88*	0
Cc1cc(=O)[nH]c(N/N=C/c2ccc(Cl)c([N+](=O)[O-])c2)n1	0	14*	0	7	14	2	0
COc1c(/C=C2\SC(=Nc3ccccc3Cl)NC2=O)cccc1[N+](=O)[O-]	3	51*	0	5	-3	65*	1
CN(Cc1ccccc1)CC(O)COc1ccc(CNCc2cccnc2)cc1 (configuration not stated)	-7	-5	0	-113	2	/	/
C=CCN=C(NC#N)SCC(=O)NC(C)(C)C	4	0	0	/	0	/	/
CCOc1ccc(C2=Nn3c(nnc3-c3ccccc3OC)SC2)cc1	51	22*	0	?	-73	45*	2.2*
CN1[C@@H]2c3ccc(/C=C/c4ccccc4)c(=O)n3C[C@H]1[C@H](CO)[C@H]2C(=O)NC1CCCC1	/	/	/	2[16.7 µM]	/	/	/
O=c1[nH]cccc1-c1nc2ccccc2n1Cc1ccc(F)cc1	4	87*	0	3	-14	-3	-1
Cc1noc(C)c1NC(=O)Nc1cccc2c1O[C@@H](CN(C)C(=O)NC(C)C)[C@H](C)CN([C@H](C)CO)C2=O	/	/	/	-23[16.7 µM]	/	/	/
CCN(CC)c1ccc(/C=C(/C#N)C(=O)NC(C)C)o1	-8	13*	0	12	8	-2	0
COc1ccc(NC(=O)Nc2ccc3c(c2)C(=O)N([C@H](C)CO)C[C@@H](C)[C@H](CN(C)Cc2ccncc2)OCCCC[C@H](C)O3)cc1	/	/	/	13[16.7 µM]	/	/	/
O=C(Cn1ccccc1=S)c1ccc(Cl)c(Cl)c1	-6	-1	0	8	-3	/	/
CC1CC(=O)NN=C1c1ccc(N(C)C)c([N+](=O)[O-])c1 (configuration not stated)	-1	60*	0	73*	-10	69*	0
CCOc1ccc(Br)cc1S(=O)(=O)N1CCC(C(N)=O)CC1	-10	18*	0	2	2	-2	0
C/C=C/c1ccc2c(c1)O[C@@H](CN(C)Cc1ccc(C(=O)O)cc1)[C@@H](C)CN([C@H](C)CO)S2(=O)=O	/	/	/	2[16.7 µM]	/	/	/
Cc1cccc(NC(=O)CN(C)S(=O)(=O)c2ccc(-c3ccc(=O)[nH]n3)s2)c1C	-8	80*	1	-1	-9	12	0
COc1ccccc1C(=O)Nc1nnc([C@H]2C[C@H](O)[C@@H](CO)O2)s1	/	25*	0	-2	-15	-2	0
O=C(Nc1ccccc1F)N[C@@H]1CC[C@@H](CCNS(=O)(=O)c2ccc(F)cc2)O[C@H]1CO	/	/	/	-15[16.7 µM]	/	/	/
Cc1cccc(-n2c(SCC(=O)N3CC(=O)Nc4ccccc43)nc3ccccc3c2=O)c1	5	15*	0	50	-7	3	1
SMILES	Gli-Sufu block	GalR3 antag	aDG glyco act	Env fusion inh	COUP-TFII inh	GalR3 antag conf	CNG parental
CCNC(=O)c1ccc(NC(=O)CC2SC(N3CCCCC3)=NC2=O)cc1 (configuration not stated)	4	16*	0	8	-8	6	0
C[C@@H]1CN([C@@H](C)CO)C(=O)c2cccc(NS(=O)(=O)c3ccc(F)cc3)c2O[C@H]1CN(C)C(=O)Nc1ccc(C(F)(F)F)cc1	/	/	/	22[16.7 µM]	/	/	/
CCOc1ccc(N/C(SCc2cccc([N+](=O)[O-])c2)=C(/C#N)C(N)=O)cc1	4	1	0	15	21	/	/
COc1cc(/C=C2\SC(=Nc3c(C)n(C)n(-c4ccccc4)c3=O)NC2=O)ccc1O	3	31*	0	0	3	34*	0
C[C@@H]1CN([C@H](C)CO)C(=O)c2cc(NC(=O)C3CCCCC3)ccc2O[C@H]1CN(C)C(=O)NC1CCCCC1	/	/	/	-8[16.7 µM]	/	/	/
COc1ccc(S(=O)(=O)Nc2ccc3c(c2)C(=O)N([C@H](C)CO)C[C@H](C)[C@H](CN(C)C(=O)c2ccccc2)OCCCC[C@@H](C)O3)cc1	/	/	/	17[16.7 µM]	/	/	/
COc1ccccc1C(=O)Nc1ccc(C2=NNC(=O)CC2C)cc1 (configuration not stated)	-5	73*	-1	1	-17	73*	0
CC(=O)Nc1ccc(N/C(N)=N/c2nc(C)cc(C)n2)cc1	13	2	0	10	-7	/	/
O=c1[nH]ncc(N/N=C\c2cccnc2)c1Cl	3	-6	0	26	14	/	/
CN(CC(=O)Nc1cccc(S(=O)(=O)NC2=NCCCCC2)c1)Cc1ccc(C(C)(C)C)cc1	23	0	2	35	4	/	/
O=C(Cn1nc(-c2ccc(N3CCOCC3)c([N+](=O)[O-])c2)c2ccccc2c1=O)N1CCCCC1	0	15*	0	16	12	60*	0
CCCNC(=O)c1cc2c(c(-c3cccc(-c4cccc(OC)c4)c3)n1)[C@@H](CCO)N([S@](=O)C(C)(C)C)C2	/	/	/	12[16.7 µM]	/	/	/
CCOC(=O)c1oc2c(c1C)/C(=N/O)CCC2	-23	13*	0	-161	-46	2	0
